SMILES strings stand for the structures. This is one part of the list. Values without a mark were called inactive. The source made the active and inactive calls.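 Rule for the calls, unless noted: active = signal rise of at least 3 SD above the untreated control mean, in both duplicate wells; inactive = the rest.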

Tested on in one experiment: not listed separately
As to the kind of experiment: parental CHO-K1 cell activation, no KCNQ2 – FluxOR thallium flux, duplicate, counter-screen for KCNQ2 potentiator project, confirmation (AID 2282).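 Note: counter screen of KCNQ2 potentiator hits so any rise reflects channel-independent effects.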 Particulars: parental CHO-K1 cells, FluxOR thallium flux fluorescence; at 10 µM; hits give high values; zero = vehicle mean+3SD, 100% = vehicle-minus-blank window. (Counterscreens check selectivity or assay interference.)
As to `CCCCNC(=O)Nc1c(C)cc(SC#N)cc1C`, the activity increase over 3SD of controls is 5.5% (active).
For `C/C(=N\NC(=O)c1ccoc1C)c1ccccc1O`, the activity increase over 3SD of controls is 53.8% (active).
As for `CCN(CC(=O)NC(=O)NCc1ccccc1)Cc1nc2ccccc2c(=O)[nH]1`, the activity increase over 3SD of controls is -2.8%.
For `CCc1ccc(NC(=O)C(=O)NNC(=O)c2cccs2)cc1`, the activity increase over 3SD of controls was -16%.
Still for that read-out and setting: next, `N#Cc1c(-c2ccccc2)nc(SCc2cccc(C(F)(F)F)c2)[nH]c1=O`: -8.3%.
`Cc1ccc(/C=N/NC(=O)c2cc3ccccc3cc2O)o1`: the activity increase over 3SD of controls was 42.5% (active).
With `COc1ccc(NC(=O)/C(Cl)=C(/Cl)S(=O)Cc2ccc(C)cc2)cn1` (centres undefined), the activity increase over 3SD of controls was -1.5%.
`FC(F)(F)c1cccc(NC(=S)Nc2cccc(Cl)c2)c1`: the activity increase over 3SD of controls is -22.1%.
On to `S=C(NCc1ccc(Cl)cc1)NC12CC3CC(CC(C3)C1)C2`, for which the activity increase over 3SD of controls was 46.3% (active).
As for `O=C(NNC1=C(C(=O)C(F)(F)F)CCC1)c1ccncc1`, the activity increase over 3SD of controls was -5.7%.
Regarding `CC(C)(C)C1CCC(C(=O)NCC(c2cccs2)N2CCOCC2)CC1` (centres undefined), the activity increase over 3SD of controls is -27.5%.
On the same count and under the same terms, next, `CCn1c(=S)[nH]c2sc3c(c2c1=O)CCCCC3`: -14.2%; `Cc1[nH]n(-c2cccc(Cl)c2)c(=O)c1/C=N/n1c(C)nc2ccccc2c1=O`: 36% (active).
As for `CCn1c2ccccc2c2cc(NC(=O)CNC)ccc21`, the activity increase over 3SD of controls is -6.1%.
Still for that read-out and setting: next, `Cc1ccc(-n2nc3c(c2NC(=O)CCC2CCCCC2)CS(=O)C3)cc1` (centres undefined): 7.4% (active); `O=C(Nc1ccc(Oc2ccccc2)cc1)c1ccco1`: -13.5%.
Same read-out and setting: next, `Cc1cccc(NC(=O)CSC(N)=O)c1C`: -5%; `Cc1cccc(NC(=S)NC(=O)c2ccc(Br)o2)c1`: -7%; `CCn1c(O)c(N=NC2=NC(=O)CS2)c2cc(C)ccc21`: -1.5%.
Regarding `CC1=C/C(=N\OS(=O)(=O)c2ccccc2)C=CC1=O`, the activity increase over 3SD of controls was -13.5%.
The same measure, in the same setting: next, `CSc1nnc(NC(=O)c2nc(S(=O)(=O)Cc3ccc(C)cc3)ncc2Cl)s1`: -8.9%; `Oc1c(Cl)cc(Cl)cc1/C=N/c1ncn[nH]1`: -13.3%; `COc1cccc(NC(=O)C2C(c3ccccc3)C2(Cl)Cl)c1` (centres undefined): -15.2%.
Turning to `CCC1(C)Cc2c(sc3[nH]c(=S)n(Cc4ccccc4)c(=O)c23)CO1` (centres undefined), the activity increase over 3SD of controls is -13%.
Turning to `O=C(NCc1ccc2c(c1)OCO2)c1ccc(Cl)s1`, the activity increase over 3SD of controls was 5.5% (active).
Consider `CCOC(=O)c1c(NC(=S)NC)sc2c1CCCC2`, for which the activity increase over 3SD of controls is 6.2% (active).
With `CC(NC(=O)Nc1ccccc1)c1ccccc1` (centres undefined), the activity increase over 3SD of controls was -4.7%.
As to `CC(NC(=O)Nc1cccc([N+](=O)[O-])c1)c1ccc2c(c1)OCO2` (centres undefined), the activity increase over 3SD of controls was 19.3% (active).
The same measure, in the same setting: next, `Cc1ccc(NC(=O)C2CC2c2ccccc2)cc1` (centres undefined): 58.6% (active); `CS(=O)(=O)c1sc(C(=O)NC(=S)Nc2ccc(OC(F)(F)F)cc2)c2c1C=CCC2`: -1.6%; `CCOC(=O)c1sc(=S)n2c1[nH]c(=O)c1ccc(C(=O)OC)cc12`: -16.8%.
As for `CCC1(C)Cc2c(sc3nnn(CC(=O)Nc4ccc(Cl)cc4)c(=O)c23)CO1` (centres undefined), the activity increase over 3SD of controls is -19.3%.

In a further experiment the target is Potassium voltage-gated channel subfamily KQT member 1 (Homo sapiens) (UniProt P51787). The experiment can be described thus: KCNQ1 activation in stable CHO cells – cell-based, FluxOR thallium flux, selectivity assay for KCNQ2 potentiator project, confirmation (AID 2283;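 active = fluorescence ratio rise of at least 3 SD of vehicle wells above their mean, in both replicate wells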;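 note: 0% = vehicle mean plus 3 SD and 100% = vehicle minus unstimulated blank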). Particulars: FluxOR thallium flux fluorescence, at 10 µM, hits give high values, beyond 3SD, as % of vehicle-control signal.
Sequence of Potassium voltage-gated channel subfamily KQT member 1 (Homo sapiens) (P51787 whole entry, looked up): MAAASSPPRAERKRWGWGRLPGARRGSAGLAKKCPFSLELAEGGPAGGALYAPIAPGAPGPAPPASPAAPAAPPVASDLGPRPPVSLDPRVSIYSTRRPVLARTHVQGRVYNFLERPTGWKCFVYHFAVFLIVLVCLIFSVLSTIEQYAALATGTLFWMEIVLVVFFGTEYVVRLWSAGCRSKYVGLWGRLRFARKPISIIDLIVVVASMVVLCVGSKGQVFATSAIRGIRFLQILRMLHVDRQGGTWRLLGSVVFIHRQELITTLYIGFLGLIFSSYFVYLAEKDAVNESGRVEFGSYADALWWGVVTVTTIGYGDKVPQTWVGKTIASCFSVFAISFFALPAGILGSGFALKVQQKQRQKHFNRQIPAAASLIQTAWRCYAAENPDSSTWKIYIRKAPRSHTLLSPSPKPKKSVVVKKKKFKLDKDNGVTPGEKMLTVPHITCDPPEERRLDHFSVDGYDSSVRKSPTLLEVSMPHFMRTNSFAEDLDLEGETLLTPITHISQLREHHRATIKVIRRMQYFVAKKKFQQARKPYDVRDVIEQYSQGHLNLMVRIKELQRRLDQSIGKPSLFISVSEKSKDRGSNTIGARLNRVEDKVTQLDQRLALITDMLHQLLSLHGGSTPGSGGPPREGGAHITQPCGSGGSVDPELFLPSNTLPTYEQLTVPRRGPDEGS
For `CCCCNC(=O)Nc1c(C)cc(SC#N)cc1C`, the activation over 3SD threshold was 75.2% (active).
Still for that read-out and setting: for `C/C(=N\NC(=O)c1ccoc1C)c1ccccc1O` the value was -7.3%; for `CCN(CC(=O)NC(=O)NCc1ccccc1)Cc1nc2ccccc2c(=O)[nH]1`, -14.6%.
`CCc1ccc(NC(=O)C(=O)NNC(=O)c2cccs2)cc1`: the activation over 3SD threshold is 85.7% (active).
Same read-out and setting: next, `N#Cc1c(-c2ccccc2)nc(SCc2cccc(C(F)(F)F)c2)[nH]c1=O`: -15%; `Cc1ccc(/C=N/NC(=O)c2cc3ccccc3cc2O)o1`: -6.4%; `COc1ccc(NC(=O)/C(Cl)=C(/Cl)S(=O)Cc2ccc(C)cc2)cn1` (centres undefined): -20.5%.
On the same count and under the same terms, for `FC(F)(F)c1cccc(NC(=S)Nc2cccc(Cl)c2)c1` the value was -10.3%.
Turning to `S=C(NCc1ccc(Cl)cc1)NC12CC3CC(CC(C3)C1)C2`, the activation over 3SD threshold was -0.2%.
For the molecule `O=C(NNC1=C(C(=O)C(F)(F)F)CCC1)c1ccncc1`, the activation over 3SD threshold was -11.4%.
Same read-out and setting: next, `CC(C)(C)C1CCC(C(=O)NCC(c2cccs2)N2CCOCC2)CC1` (centres undefined): -18.7%.
The same measure, in the same setting: for `CCn1c(=S)[nH]c2sc3c(c2c1=O)CCCCC3` the value was -21.6%.
On the same count and under the same terms, for `Cc1[nH]n(-c2cccc(Cl)c2)c(=O)c1/C=N/n1c(C)nc2ccccc2c1=O` the value was -26.8%; for `CCn1c2ccccc2c2cc(NC(=O)CNC)ccc21`, -12.2%.
For the molecule `Cc1ccc(-n2nc3c(c2NC(=O)CCC2CCCCC2)CS(=O)C3)cc1` (centres undefined), the activation over 3SD threshold was 30.1% (active).
The same measure, in the same setting: for `O=C(Nc1ccc(Oc2ccccc2)cc1)c1ccco1` the value was 26% (active).
Turning to `Cc1cccc(NC(=O)CSC(N)=O)c1C`, the activation over 3SD threshold was -15.2%.
As to `Cc1cccc(NC(=S)NC(=O)c2ccc(Br)o2)c1`, the activation over 3SD threshold is -15.7%.
For the molecule `CCn1c(O)c(N=NC2=NC(=O)CS2)c2cc(C)ccc21`, the activation over 3SD threshold was -22.6%.
Still for that read-out and setting: for `CC1=C/C(=N\OS(=O)(=O)c2ccccc2)C=CC1=O` the value was -8.8%; for `CSc1nnc(NC(=O)c2nc(S(=O)(=O)Cc3ccc(C)cc3)ncc2Cl)s1`, -21.2%.
Consider `Oc1c(Cl)cc(Cl)cc1/C=N/c1ncn[nH]1`, for which the activation over 3SD threshold is -9.2%.
Still for that read-out and setting: for `COc1cccc(NC(=O)C2C(c3ccccc3)C2(Cl)Cl)c1` (centres undefined) the value was 4.2% (active); for `CCC1(C)Cc2c(sc3[nH]c(=S)n(Cc4ccccc4)c(=O)c23)CO1` (centres undefined), -16.6%.
The same measure, in the same setting: next, `O=C(NCc1ccc2c(c1)OCO2)c1ccc(Cl)s1`: 49.7% (active); `CCOC(=O)c1c(NC(=S)NC)sc2c1CCCC2`: -17.4%.
Turning to `CC(NC(=O)Nc1ccccc1)c1ccccc1` (centres undefined), the activation over 3SD threshold was -0.5%.
Same read-out and setting: for `CC(NC(=O)Nc1cccc([N+](=O)[O-])c1)c1ccc2c(c1)OCO2` (centres undefined) the value was 80% (active); for `Cc1ccc(NC(=O)C2CC2c2ccccc2)cc1` (centres undefined), 64.2% (active).
Still for that read-out and setting: for `CS(=O)(=O)c1sc(C(=O)NC(=S)Nc2ccc(OC(F)(F)F)cc2)c2c1C=CCC2` the value was 45.7% (active); for `CCOC(=O)c1sc(=S)n2c1[nH]c(=O)c1ccc(C(=O)OC)cc12`, 4.8% (active); for `CCC1(C)Cc2c(sc3nnn(CC(=O)Nc4ccc(Cl)cc4)c(=O)c23)CO1` (centres undefined), 4.5% (active).

These data come from PubChem BioAssay.
